# HT1080 IDH1KD tx = HT-1080 IDH1 knockdown cell toxicity (counter line); HT-1080 IDH1 knockdown viability, ATP luminescence, 48 h; Potency, µM (titrated, usually from 46.1 µM), for inactives: top-dose activity, negative = toxicity, actives largely listed as cytotoxic; 2% of 360,000 active; AID 686971;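 also: 0% = DMSO wells and -100% = cell-free medium wells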
#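 % activity derives from luminescence (CellTiter-Glo), normalised to DMSO and no-cell wells. HT-1080-IDH1KD cells, 750/well, had 48 h compound exposure at 37 °C.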
# KB-V1 cytotox = kills drug-selected multidrug resistant KB-V1 cells; KB-V1 MDR cells viability, CellTiter-Glo, 72 h; Potency, µM (doses to about 46.1 µM), most hits filed as cytotoxic; 3.4% of 400,000 active; also: nearly all actives have a fitted effect of over 60% in size
#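 Readout: CellTiter-Glo luminescence, 10 min after addition. Cells: KB-V1 MDR subline, 72 h at 37 degrees C with compound. Analysis: corrected, normalized data fitted to concentration-effect curves.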
# DT40 TDP1 no CPT = qHTS for Inhibitors of human tyrosyl-DNA phosphodiesterase 1 (TDP1): qHTS in cells in absence of CPT; DT40 Tdp1-/- hTDP1 cells, no CPT, ATP luminescence, 48 h; Potency, µM (top dose mostly 46.2 µM), for the others: at the highest dose activity change, negative = growth inhibition, actives largely listed as inhibitors; 15% of 420,000 active; AID 686978, 2013; also: nearly all actives have a fitted effect of over 55% in size
#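 No-CPT arm: Tdp1-/-;hTDP1 DT40 cells (400/well) plus compounds, incubated ≥48 hr at 37 °C. Readout CellTiter-Glo luminescence.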
# KB-3-1 cytotox = kills parental KB-3-1 adenocarcinoma cells; KB-3-1 viability, CellTiter-Glo ATP luminescence, 72 h; Potency, µM (top dose mostly 46.1 µM), usual class: cytotoxic; 1.4% of 400,000 active; also: nearly all actives have a fitted effect of over 60% in size
#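 Parental KB-3-1 adenocarcinoma cells in phenol-red-free DMEM with 10% FBS were pin-treated with compounds at several concentrations, incubated 72 h at 37 °C, and viability read by CellTiter-Glo luminescence; concentration-effect curves were fitted after normalization.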
# HT1080NT lethal = kills 2HG-producing HT-1080-NT fibrosarcoma cells; HT-1080-NT fibrosarcoma viability, CellTiter-Glo ATP luminescence, 48 h; Potency, µM (highest dose often 46.1 µM), inactives show top-dose activity, negative = less viability, usual class: cytotoxic; 1.6% of 360,000 active;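 also: NT is the 2HG producing partner of a matched IDH1 knockdown line; 0% = DMSO-treated cells and -100% = media-only wells without cells; nearly all actives have a fitted effect of over 55% in size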
#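 Read-out is CellTiter-Glo luminescence after 10 minutes at room temperature, following 48 hours' compound treatment of HT-1080-NT cells (750 cells/well, RPMI, 5% FBS, 37 degrees C).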
# DT40 TDP1 CPT = DT40-hTDP1 cell growth loss with CPT; 12% of 420,000 active; AID 686979; chicken DT40 Tdp1-/-;hTDP1 cells + 20 nM CPT, ATP luminescence, 48 h; Potency, µM (top dose mostly 46.2 µM), for inactives: at the top dose activity change, negative = growth inhibition, usual class: inhibitors; also: nearly all actives have a fitted effect of over 55% in size
#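 Chicken DT40 Tdp1-/- cells stably complemented with human TDP1 were seeded at 400 cells/well in medium containing 20 nM camptothecin, exposed to pin-transferred compounds, and grown at 37 °C for at least 48 hr. Viability was read as ATP luminescence.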
# Active calls of the source: *; i = inactive; ? = inconclusive; nt = no result given; [ ] = another dose, or the depositor's remark. Compounds with a hit are over-represented: about 19% of the library has one in this group of screens. Calls follow the shape of the dose curve; as a rule, active = well fitted curve in the direction sought with a large enough effect; inconclusive = small, poorly fitted or top-dose-only effect, or another doubt; inactive = no such curve, though single readings can be large; an effect the other way counts as inactive or inconclusive. Unless noted, % is scaled to controls: 0 for no effect and ±100 for the full control effect; potency is read from the fitted curve at half-maximal effect.
SMILES,HT1080 IDH1KD tx,KB-V1 cytotox,DT40 TDP1 no CPT,KB-3-1 cytotox,HT1080NT lethal,DT40 TDP1 CPT
O=C(C[C@@H]1C[C@H]2c3cc(NC(=O)C4CCC4)ccc3O[C@H]2[C@@H](CO)O1)NCc1ccc(-c2ccccc2)cc1,?,i,21µM*,?,?,18µM*
CCCCC/C=C\CCC(=O)N[C@H]1[C@H](Oc2c3cc4cc2Oc2ccc(cc2Cl)[C@@H](O[C@@H]2O[C@H](CO)[C@@H](O)[C@H](O)[C@H]2NC(C)=O)[C@@H]2NC(=O)[C@H](NC(=O)[C@@H]4NC(=O)[C@H]4NC(=O)[C@@H](Cc5ccc(c(Cl)c5)O3)NC(=O)[C@H](N)c3ccc(O)c(c3)Oc3cc(O)cc4c3)c3ccc(O)c(c3)-c3c(O[C@H]4O[C@H](CO)[C@@H](O)[C@H](O)[C@@H]4O)cc(O)cc3[C@@H](C(=O)O)NC2=O)O[C@H](CO)[C@@H](O)[C@@H]1O,nt,nt,-11%,nt,nt,12%[21.1 µM]
CC(=O)N/C(=C/C(C)C)c1ccccc1,-3%,i,2%,i,11%,5%
O=C(/C=C/C(Cl)(Cl)Cl)Nc1ccc(Cl)cc1,?,?,5.2µM*,?,?,4.6µM*
O=C(OCc1ccccc1)N1CCC2CC1c1c(-c3ccc(C(F)(F)F)cc3)cccc12 (stereo unspecified),5%,i,?,i,5%,16µM*
Cc1ccc(-c2csc(C(C)(O)c3ccc(F)c(F)c3)n2)cc1C (stereo unspecified),?,i,-26%,i,?,?
CCOC(=O)c1nnn(CC(=O)N2N=C(c3cc(C)ccc3C)CC2c2ccc(OC)cc2)c1C(=O)OCC (stereo unspecified),-4%,?,15µM*,i,-13%,29µM*
Cc1ccc(-n2nnnc2SCn2nnc3ccccc3c2=O)cc1,-9%,i,13µM*,i,-12%,?
Cn1c(=O)c2cc(NC(=O)NCc3ccc(F)cc3)ccc2n1Cc1cccc(C(F)(F)F)c1,?,i,15µM*,i,-11%,21µM*
CC(=O)N(C)C1=C(O)c2ccccc2C(=O)C1=O,4%,i,-1%,i,0%,-17%
CC1(C(=O)NCC2CC2)Cc2c(-c3cccc(C(N)=O)c3)ccnc2O1 (stereo unspecified),0%,?,?,i,-16%,?
COCCNC(=O)c1cc(OC)c(OC)cc1[N+](=O)[O-],25%,i,1%,i,15%,7%
OCC[C@H]1C[C@H](O)[C@@H](O)[C@]2(OCCc3ccccc32)O1,1%,?,-17%,i,6%,-2%
Cc1cc(C(=O)N/N=C/c2ccc(C)o2)c2ccccc2n1,?,?,1.3µM*,1.3µM*,3.3µM*,1.5µM*
O=S(=O)(NCCC1=CCCCC1)c1ccc(F)cc1,-3%,i,-3%,i,-20%,-25%
COc1ccc(-n2nnnc2C2CCN(S(=O)(=O)c3ccc(F)cc3Cl)CC2)cc1,nt,nt,16µM*,nt,nt,?
COc1ccc(Cl)cc1NC(=O)CSC1=Nc2ccccc2C2=NC(CC(=O)NC3CCCCC3)C(=O)N12 (stereo unspecified),nt,i,-93%,i,nt,18µM*
COc1ccc(CNC(=O)CN(c2ccc(C)cc2)S(=O)(=O)c2c(C)nn(C)c2C)cc1,21%,i,-20%,i,17%,-22%
CC(=O)Nc1ccc(Br)c2ccccc12,-5%,i,?,i,-4%,-17%
COc1cc(OC)c(OC)cc1/C=C1/Cc2ccccc2C1=O,-1%,i,-30%,i,8%,-21%
O=C(C1=C[C@H](c2coc3ccccc3c2=O)C[C@H](OCCCCO)O1)N1CCN(Cc2ccc3c(c2)OCO3)CC1,-1%,i,16µM*,i,-3%,21µM*
CCCCn1nnnc1C(c1cc2ccccc2o1)N1CCCC1 (stereo unspecified),6%,?,-88%,i,0%,?
CCn1c(=O)c2ccccc2n2c(SCC(=O)NCc3cccs3)nnc12,-1%,i,-9%,i,7%,-26%
CC(=O)Nc1cccc(NC(=O)c2ccccc2OCc2ccccc2)c1,-13%,i,?,i,-6%,?
C[C@](N)(COP(=O)(O)O)C(=O)O,nt,nt,-9%,nt,nt,18%
SMILES,HT1080 IDH1KD tx,KB-V1 cytotox,DT40 TDP1 no CPT,KB-3-1 cytotox,HT1080NT lethal,DT40 TDP1 CPT
O=C(c1ccc2c(c1)N(Cc1cccc(Cl)c1)C(=O)c1ccccc1S2(=O)=O)N1CCN(c2ccccn2)CC1,-16%,?,13µM*,?,?,?
Clc1ccc(OCCn2ccnc2)c(Cl)c1,6%,?,-17%,i,7%[9.24 µM],-16%
Cc1ccc(CNc2nc3ccc(C)cc3n3nnnc23)cc1,nt,?,1%,i,nt,0%
Cc1ccccc1N(C(=O)Cn1nnc(-c2cccs2)n1)C(C(=O)NCCC(C)C)c1ccco1 (stereo unspecified),-9%,i,?,?,-1%,?
CC(C)OCCCn1c(=O)c2ccccc2n2c(-c3ccccc3F)nnc12,nt,i,?,i,nt,-26%
CCc1nc(N2CCN(C(=O)c3ccco3)CC2)c2c3c(sc2n1)CCCC3,-7%,?,?,?,-11%,?
Cc1ccc(-c2nc3cc(Cl)ccc3o2)cc1NC(=O)COc1ccccc1C,nt,?,11µM*,?,nt,8.9µM*
Cc1ccc(-c2noc(CCC(=O)NCCN3CCN(Cc4ccccc4)CC3)n2)cc1,-9%,16µM*,18µM*,?,-10%,?
CCCC(=O)NC(=S)Nc1ccc(N2CCN(C(=O)c3cccs3)CC2)cc1,?,?,15µM*,i,?,16µM*
O=Cc1c(-c2ccccc2)cc2oc3ccccc3cc1-2,3%,i,13µM*,i,0%,?
O=C(Nc1cccc(Br)c1)c1ccc2c(c1)SC1=NS(=O)(=O)CCN12,0%,i,29µM*,i,-3%,23µM*
Cc1ccc2oc(=O)n(CCNC(=O)Nc3ccccc3Cl)c2c1,nt,i,?,i,nt,18µM*
COc1ccc(CN=C(N)N=C(N)N)cc1Cl,-19%,i,21µM*,i,-22%,?
CCCCCCCCC(=O)N1CCN(c2cc3c(cc2F)c(=O)c(C(=O)O)cn3CC)CC1,19%,i,-15%,i,18%,-24%
COc1ccccc1N(CC(=O)NCCSc1ccccn1)S(=O)(=O)c1ccccc1,-10%,?,?,i,-4%,?
